Results as given in PMC4336329 (PLoS ONE, 2015).
The whole screen tested about 310,000 compounds, of which about 14,000 (4.5%) showed an effect of 50% or more. Effects have a minus sign here. Shown is part of a subset that was picked to be rich in strong results.

molecular target: human ether-à-go-go-related gene (hERG) potassium channel (human, UniProt Q12809); assay: primary screen, population patch clamp on CHO cells stably expressing hERG; higher = less effect of the substance
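Also: peak tail current of the secondary pulse compared with the same well before compound.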

Sequence of human ether-à-go-go-related gene (hERG) potassium channel (Q12809 whole entry, looked up): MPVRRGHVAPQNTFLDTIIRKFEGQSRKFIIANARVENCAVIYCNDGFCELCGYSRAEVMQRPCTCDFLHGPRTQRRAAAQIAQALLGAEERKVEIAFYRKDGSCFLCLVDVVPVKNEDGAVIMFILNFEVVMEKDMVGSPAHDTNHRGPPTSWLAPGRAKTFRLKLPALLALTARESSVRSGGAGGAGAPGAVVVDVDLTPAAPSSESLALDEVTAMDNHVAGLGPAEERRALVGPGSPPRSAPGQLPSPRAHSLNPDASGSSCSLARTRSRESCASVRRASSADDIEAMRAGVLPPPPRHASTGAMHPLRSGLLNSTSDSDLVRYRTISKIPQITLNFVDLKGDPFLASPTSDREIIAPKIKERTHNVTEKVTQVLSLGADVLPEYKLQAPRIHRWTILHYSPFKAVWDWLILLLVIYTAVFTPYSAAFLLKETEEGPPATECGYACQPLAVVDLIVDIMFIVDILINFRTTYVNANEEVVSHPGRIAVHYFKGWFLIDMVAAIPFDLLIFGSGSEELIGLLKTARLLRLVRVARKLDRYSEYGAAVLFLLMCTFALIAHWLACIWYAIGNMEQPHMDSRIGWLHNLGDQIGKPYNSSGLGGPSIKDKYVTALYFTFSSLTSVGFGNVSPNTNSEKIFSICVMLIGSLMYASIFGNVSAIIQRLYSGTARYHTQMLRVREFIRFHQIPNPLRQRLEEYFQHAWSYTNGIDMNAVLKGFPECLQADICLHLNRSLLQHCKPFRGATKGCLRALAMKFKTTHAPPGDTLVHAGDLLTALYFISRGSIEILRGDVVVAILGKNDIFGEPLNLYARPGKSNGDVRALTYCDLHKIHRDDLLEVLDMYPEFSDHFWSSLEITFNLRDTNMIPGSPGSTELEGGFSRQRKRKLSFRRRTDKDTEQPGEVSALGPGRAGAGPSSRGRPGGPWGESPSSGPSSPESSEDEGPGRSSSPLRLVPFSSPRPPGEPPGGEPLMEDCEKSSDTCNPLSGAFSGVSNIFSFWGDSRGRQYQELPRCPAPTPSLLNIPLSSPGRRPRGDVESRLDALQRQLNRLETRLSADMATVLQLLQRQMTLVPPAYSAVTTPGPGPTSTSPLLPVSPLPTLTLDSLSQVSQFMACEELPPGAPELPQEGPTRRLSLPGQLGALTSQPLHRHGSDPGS

Compound | hERG current change (%, negative = inhibition) at 10uM
O=C(C1=C[C@H](c2csc3ccccc23)C[C@H](OCc2ccc(CO)cc2)O1)N1CCCCCCC1 | -15.1%
CCCc1ccc(OCC(O)CN2CCc3ccccc3C2)cc1.Cl (centres unmarked) | -71.5%
O=C(Cn1c(=O)cnc2ccccc21)N1CCCc2ccccc21 | 10.8%
CCC(=O)N(CCc1ccc(OC)c(OC)c1)Cc1cc2ccc(C)cc2n2nnnc12 | -76.8%
CCCn1c(CC)nc([N+](=O)[O-])c1Sc1ccc(C)cc1 | -0.08%
O=C(NNS(=O)(=O)c1ccc(CCCl)cc1)C(O)(c1ccccc1)c1ccccc1 | -55.9%
O=C(O)CCCCCN1C(=O)/C(=C\c2ccc(-c3ccc(Cl)cc3)o2)SC1=S | 18%
O=[N+]([O-])c1cc(S(=O)(=O)N2CCOCC2)ccc1OCc1cccc(Cl)c1 | 1.31%
CC1(c2nnc(Cc3ccccc3)o2)CC(c2ccc([N+](=O)[O-])cc2)=NO1 (centres unmarked) | -63.2%
CCOC(=O)c1[nH]c(C)c(C(=O)OCC(=O)N(Cc2ccccc2)C(C)C)c1C | -15.8%
O=C(O)c1cc([N+](=O)[O-])c(NCc2cccnc2)c([N+](=O)[O-])c1 | 9.52%
Cn1c(C(=O)N2CCC(C(=O)N3CCOCC3)CC2)cc2sccc21 | 7.59%
Cc1cccc(NC(=O)c2cc(-c3ccc(C)s3)nc3ccccc23)n1 | 5.03%
Cc1cc(Cl)c2oc(C(=O)N(C)CCCCN3CCOCC3)c(C)c2c1 | -46%
Cc1nc2c3ccccc3nc(NNC(=O)CCC(=O)N3CCN(c4ccccc4F)CC3)n2n1 | -40.3%
Cc1ccc(C2CN(c3ccccc3)CC2C(=O)c2ccc(F)cc2)cc1 (centres unmarked) | -17%
CCCN(N=Nc1cccc([N+](=O)[O-])c1)c1cccc([N+](=O)[O-])c1 | 3.14%
Cc1ccc(Nc2nc(N)c([N+](=O)[O-])c(N3CCOCC3)n2)cc1C | -13.9%
CC1Nc2ccccc2C(=O)N1NC(=O)c1ccc(Br)cc1 (centres unmarked) | -9.66%

Compound | hERG current change (%, negative = inhibition) at 10uM
CCCCNC(=O)c1ccc2c(c1)N(CC)C(=O)CS2 | -2.74%
CCOc1ccc(Cl)cc1S(=O)(=O)NC1CCCC1 | -3.26%
CCOC(=O)c1c(C)[nH]c(C)c1C(=O)CSc1nnc(-c2ccco2)n1Cc1ccccc1 | -19.3%
c1ccc(CSc2nnc(-c3ccco3)n2Cc2ccccc2)cc1 | -46%
CC(C)n1cc(CN2CCC(C(=O)Nc3cccc(-c4cscn4)c3)CC2)cn1 | -32.8%
CCOC(=O)c1c(NC(=O)Nc2ccc(F)cc2)sc2c1CCN(C)C2 | -26%
Cn1cnc(S(=O)(=O)NCc2ccccc2)c1 | 2.77%
Cc1ccc(C)c(-c2[nH]ncc2CN2CCCC(CO)(Cc3ccccc3C)C2)c1 (centres unmarked) | -47.8%
O=C(NC1CC(=O)N(c2cccc(F)c2)C1)N1CCN(C(=O)c2ccco2)CC1 (centres unmarked) | -26.1%
CCOC(=O)C1CCN(/C=C2/C(=O)NC(=S)N(c3cccc(OC)c3)C2=O)CC1 | 19.4%
CCOc1ccc(N(CC(=O)NCc2ccc(Cl)cc2)S(=O)(=O)c2ccccc2)cc1 | 20.4%
COCCCNC(=O)Cc1c(C)c2c(cc(C)c3c(C(C)(C)C)coc32)oc1=O | -32.3%
Cc1cc(C)cc(OCC(=O)Nc2ccc(CN3CCCCC3)cc2)c1 | -43.7%
Cc1cccc(C)c1NC(=O)C1CCCN1S(=O)(=O)c1ccccc1 (centres unmarked) | 4.4%
COc1ccc(CNCC(O)(c2ccccc2)c2ccc(F)cc2)cc1OC (centres unmarked) | -61.2%
CC1=C(C(=O)NCCN2CCN(C)CC2)C2(CCC(C)CC2)OC1=O (centres unmarked) | 6.17%
CN(CC(=O)NCCCc1ccccc1)S(=O)(=O)c1ccc(Br)cc1 | -7.88%
COc1ccc(Nc2nc(N3CCCCC3)c3ccccc3n2)cc1 | -32.9%
CC(c1ccccc1)N1C(=O)c2ccc(C(=O)NCc3cccnc3)cc2C1=O (centres unmarked) | -18.4%

Compound | hERG current change (%, negative = inhibition) at 10uM
Cc1cc(C)nc(N(C#N)Cc2ccccc2)n1 | -4.34%
Cc1ccc(-n2ncc3c2CCCC3NC(=O)CCc2cnn(C)c2)cc1C (centres unmarked) | 7.27%
O=C(NN1C(=O)c2ccccc2NC1c1ccc([N+](=O)[O-])o1)c1ccc([N+](=O)[O-])cc1 (centres unmarked) | -65.5%
Cn1c(N)c(C(=O)COC(=O)C23CC4CC(CC(C4)C2)C3)c(=O)n(C)c1=O | -22.6%
CC(C)C(OC(=O)c1ccco1)C(=O)NCc1cccs1 (centres unmarked) | -0.362%
O=C(Cn1cccc1C(=O)c1ccccc1)NCCCN1CCc2ccccc2C1 | -74.1%
Cc1cc(=O)oc2c3c(cc(OCC(=O)NCCCn4ccnc4)c12)OC(C)(C)CC3 | -32.1%
CC(Oc1ccccc1)C(=O)N(CCC1=CCCCC1)c1c(N)n(Cc2ccccc2)c(=O)[nH]c1=O (centres unmarked) | -48.6%
CS(=O)(=O)N(CC(=O)N1CCN(Cc2ccccc2)CC1)c1cccc([N+](=O)[O-])c1 | -75.5%
Cc1cc(C)n2nnnc2n1 | 18.5%
N=c1n(Cc2ccccc2)c2ccccc2n1Cc1ccccc1 | -62.1%
Cc1ccccc1-n1cnc2cc(NCc3cccs3)ccc21 | -31%
Clc1ccccc1CN1CCN(c2ccccc2Cl)CC1 | 16%
O=C(CSc1nnc(COc2cccc3ccccc23)o1)N1CCN(C(=O)c2ccco2)CC1 | -65.1%
CCc1ccccc1NC(=O)c1cc2ncc(Br)cn2n1 | 9.22%
Cc1ccc(C)c(NC(=O)c2ccc3c(=O)n4c(nc3c2)CCC4)c1 | -25.9%
O=C(CCc1nnc2ccc(NCc3ccccc3)nn12)N1CCC2(CC1)OCCO2 | 14.4%
COc1ccccc1N(C)S(=O)(=O)c1ccc(C(=O)Nc2nccs2)cc1 | -30.5%
